hcDAF-12 act = activators of H. contortus DAF-12 nuclear receptor. HEK293 hcDAF-12 lit1-tk-luc reporter, luminescence; 0% DMSO, 100% Δ7-dafachronic acid. activation, % at 6.8 µM. 370,000 tested, 1.4% active. AID 652067;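 active means activation above the mean of all tested compounds plus 3 SD, cut at about 5.5% in these data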;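 further: 100% = response to 3 µM Δ7-dafachronic acid high control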
ssDAF12 agonist = activators of S. stercoralis DAF-12 nuclear receptor. HEK293 ssDAF-12/GRIP1 lit1-tk-luc reporter, luminescence; % of 3 µM dafachronic acid response. AID 652126. activation, % at 6.8 µM. 370,000 tested, 1% active;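 active means activation above the mean over all tested compounds plus 3 SD, cut at about 0.9% in these data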;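 further: 0% = DMSO-only wells and 100% = 3 µM delta7-dafachronic acid wells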
DAX1 inh-1 = blocks DAX1 repression of SF-1 activated StAR promoter; HEK293T StAR-luciferase reporter, SF-1/DAX-1 repression relief; inhibition, % at 6.8 µM; 370,000 tested, 1.1% active; AID 652010;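 active means inhibition above the mean over all tested compounds plus 3 SD, cut at about 3.6% in these data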;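 further: 0% = DAX-1 cells with DMSO and 100% = cells lacking DAX-1 with DMSO; higher inhibition means more luminescence from relief of DAX-1 repression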
hgDAF12 agonist = agonists of H. glycines DAF-12 nuclear receptor | activation, % at 6.8 µM | HEK293 GAL4-hgDAF12 UAS-luciferase reporter, agonist luminescence; normalized to butyrate control | 370,000 tested, 1.8% active;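 active means activation above a cutoff set at the mean of all screened compounds plus 3 SD, cut at about 10% in these data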;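 further: 0% = DMSO wells and 100% = sodium butyrate wells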
DAX1 inh-2 = inhibits human nuclear receptor DAX1. HEK293 Gal4-DAX1 luciferase reporter, luminescence. 340,000 tested, 0.99% active. P51843. inhibition, % at 6.75 µM;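 active means inhibition above the mean over all tested compounds plus 3 SD, cut at about 4.2% in these data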;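 further: 0% = DAX1-transfected cells with DMSO and 100% = empty-vector control cells with DMSO; inhibition shows as a rise in luminescence from relieved DAX1 repression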
Target sequence (P51843 207-470 limits assumed): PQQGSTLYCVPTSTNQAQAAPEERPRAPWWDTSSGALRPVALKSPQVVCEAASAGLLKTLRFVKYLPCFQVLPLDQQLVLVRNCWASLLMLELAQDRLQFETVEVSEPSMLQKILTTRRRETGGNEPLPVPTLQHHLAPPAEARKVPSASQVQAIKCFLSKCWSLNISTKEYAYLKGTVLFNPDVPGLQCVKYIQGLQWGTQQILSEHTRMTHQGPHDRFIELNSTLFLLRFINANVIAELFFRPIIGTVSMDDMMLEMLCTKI
* hit, by the source's call; x = no result shown. Only some compounds are listed: those with a hit (about 4.1% of all), similar ones and a draw of the others.

SMILES	hcDAF-12 act	ssDAF12 agonist	DAX1 inh-1	hgDAF12 agonist	DAX1 inh-2
Cn1nc(C(=O)Nc2ccc(S(=O)(=O)Nc3ncccn3)cc2)ccc1=O	-1.7	-0.6	0.3	4.0	5.1*
O=C(Nc1ccc(Cl)cc1)N1CCc2ccccc2C1	3.9	-0.2	1.6	8.9	0.8
COC(=O)[C@]12C[C@H](CC(=O)N3CCSCC3)C(=O)N(CCc3ccc(OC)c(OC)c3)C1=C[C@H](C1CCCC1)O[C@@H]2C	-2.4	-1.6	-1.6	0.7	x
COc1cc(CN2CCC(Cc3ccccc3)CC2)cc(OC)c1OC	-1.3	-1.8	0.2	0.9	5.1*
COc1cccc(C(=O)O/N=C(\N)c2ccc([N+](=O)[O-])cc2)c1	-1.7	-0.9	-0.1	-1.5	-0.5
O=C(O)C1C2CCC(O2)C1C(=O)Nc1ccc(F)cc1 (centres undefined)	0.8	-1.2	0.3	0.0	-0.7
Cc1ccnc(NC(c2ccsc2)c2ccc3ccc(C)nc3c2O)c1 (centres undefined)	-0.8	-1.2	-1.6	-7.5	4.9*
O=C(NCC(=O)N1CCCCCC1)c1ccc(Cl)cc1	-0.1	-0.7	0.7	4.8	1.3
CCn1c(SCC(=O)Nc2ccccc2-c2ccccc2)nnc1-c1ccc(C)cc1	-2.1	-1.3	0.0	-0.1	x
c1ccc(C2NCCc3ccccc32)cc1 (centres undefined)	-0.6	-1.1	0.2	0.8	2.1
CCOc1ccc2nc(SCC(=O)c3cccs3)sc2c1	3.6	0.9	2.3	12.0*	2.8
O=C(c1csc2c1CCCC2)N1CCN(c2ccccc2)CC1	3.4	1.1*	0.9	6.2	-1.0
COc1ccc(-n2c(SCC(=O)NNC(=S)Nc3ccc(C)cc3)nnc2-c2ccccc2)cc1	0.7	-1.9	-2.1	-1.9	x
CC1CCCN(CCCNS(=O)(=O)c2cc3c(cc2Br)CCN3C(=O)C2CC2)C1 (centres undefined)	-0.1	-0.3	1.9	3.3	x
COc1ccc(/C(C#N)=C/c2ccccn2)cc1	3.6	0.2	0.9	12.2*	1.3
O=C(c1cc(C2CC2)on1)N(C1CCCCC1)C1CCCCC1	-2.7	-1.1	-1.9	-1.7	x
CCN(CC)c1ccc(C(=O)OCC(=O)Nc2sccc2C#N)cc1	5.3	-0.1	1.9	10.7*	0.5
O=C(NCc1ccc(F)cc1)c1c2c(nc3ccccc13)CCC2	2.5	-0.5	4.5*	3.7	-0.4
c1cnc2nc(-c3ccc4c(c3)OCO4)cn2c1	3.2	-0.9	4.1*	13.2*	1.0
CCN(C(=O)COc1cc(=O)n(CC)c2ccccc12)c1cccc(Cl)c1	-1.5	-0.5	-1.2	-1.3	0.6
COc1cc(Cl)ccc1OCc1cc(C(=O)NCc2cc(C(C)C)no2)no1	2.2	0.2	4.1*	9.7	1.4
COc1ccccc1NC(=O)C/C(C)=N/NC(=O)COc1c(Br)cc(Br)cc1OC	-0.5	-1.7	4.2*	0.9	2.9
C[C@H](CO)N1C[C@H](C)[C@@H](CN(C)C(=O)Nc2ccc(-c3cccs3)cc2)OCc2cn(nn2)CCCC1=O	0.4	-1.0	-0.8	0.8	x
CCOC(=O)C1CCCN1C(=O)C1(NC(C)=O)CCCC1 (centres undefined)	-0.8	-0.7	0.2	12.4*	2.1
COC(=O)C1CN(Cc2ccccc2)CCS(=O)(=O)N1Cc1ccc(F)cc1 (centres undefined)	-2.0	-1.6	-0.7	1.2	x
SMILES	hcDAF-12 act	ssDAF12 agonist	DAX1 inh-1	hgDAF12 agonist	DAX1 inh-2
O=C(N/N=C1\CCc2ccccc21)c1ccncc1	1.9	-0.8	0.1	6.1	-0.1
NC(=O)COc1ccccc1	1.1	1.2*	-0.1	0.6	0.6
CCn1c(SCC(=O)NCCc2ccc(OC)c(OC)c2)nc2c([nH]c3ccccc32)c1=O	3.8	0.5	0.1	2.6	0.0
c1ccc(OCc2nnc(SCc3nc4ccccc4[nH]3)n2-c2ccccc2)cc1	-0.6	-1.7	-0.8	-0.6	x
COc1ccc(-n2nnnc2SCC(=O)Nc2ccccc2N2CCOCC2)cc1OC	1.6	-1.1	-0.2	0.1	4.3*
COc1ccc(CCn2nc(C)c([N+](=O)[O-])c2C)cc1	2.3	-0.5	4.2*	8.8	1.4
Cc1cc(C)cc(NC(=O)c2cc3c(=O)n4ccccc4nc3s2)c1	-1.6	-1.1	0.2	0.7	-1.5
CS(=O)(=O)N(CC(=O)N1CCCCC1)Cc1ccccc1	0.1	-1.0	0.0	-0.9	5.0*

Compound activity: PubChem, The Scripps Research Institute Molecular Screening Center
